# According to PubChem BioAssay AID651610 (Broad Institute, 2012):
# The campaign covered roughly 360,000 compounds. About 3,900 (1.1%) were called active. The sample holds actives, similar compounds and a random draw of the others, so the mix is not that of the screen. A number with no mark means an inactive call.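 The calls were made as follows: active = mean replicate inhibition score of at least 50 and every replicate individually at or above 50; inconclusive = only one of the two criteria met; inactive = mean below 50 and not all replicates reaching 50.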
# Test: inhibitors of HIV-1 Env-driven cell-cell fusion, primary screen, HeLa-JRFL effector, CEM21 target cells, luciferase (AID 651610);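 also: 0% = plate neutral controls and 100% = maraviroc near 300 nM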
# Conditions: hits give high values; at 16.7 µM unless noted
row,SMILES,inhibition
1,CCSc1nc(-c2ccc(OC)cc2)cc(-c2ccc(OC)cc2)c1C#N,66% [at 12.3 µM] (active)
2,CN(c1ccccc1)S(=O)(=O)c1ccc(C(=O)NCCc2ccccc2)cc1,-11.1% [at 12.3 µM]
3,CO[C@@H]1CN(C)C(=O)c2cc(NC(C)=O)ccc2OC[C@@H](C)N(C(=O)NC2CCCCC2)C[C@H]1C,27.6%
4,C[C@@H]1CN([C@H](C)CO)C(=O)c2cccc(NC(=O)Nc3cccc4ccccc34)c2O[C@@H]1CN(C)C(=O)Nc1cccc2ccccc12,-85%
5,O=C(COC(=O)c1ncc(Cl)c(Cl)c1Cl)NCc1cccs1,80.8% [at 12.3 µM] (active)
6,C[C@H](CO)N1C[C@H](C)[C@@H](CN(C)C(=O)Nc2ccc3c(c2)OCO3)OCCCC[C@H](C)Oc2ccc(NC(=O)Nc3ccc4c(c3)OCO4)cc2C1=O,-2.35%
7,COc1ccc([Si](C)(C)[C@@H]2[C@@H](CCO)O[C@]3(C(=O)N(Cc4ccccc4)c4ccc(N5CCC5=O)cc43)[C@H]2C)cc1,15.1%
8,CCCCNC(=O)N(O)C1N(/N=C/c2ccc(N(C)C)cc2)C(=S)SC1(C)C (centres undefined),10.2% [at 12.3 µM]
9,COc1ccc(C(N)c2csc(NC(=O)Nc3cccc(C(F)(F)F)c3)n2)cc1 (centres undefined),18.1% [at 12.3 µM]
10,[N-]=[N+]=Nc1ccccc1C[C@@]1(C(=O)NCc2ccccc2)N=C(c2ccc(OCCCO)cc2)O[C@@H]1c1ccccc1,42.5%
11,C[C@H](CO)N1C[C@H](C)[C@@H](CN(C)S(=O)(=O)c2cn(C)cn2)OCCCC[C@H](C)Oc2ccc(NC(=O)Cc3ccccc3)cc2C1=O,-9.54%
12,CCOC(=O)C1CCCN(C(=O)c2cc(-c3cccs3)oc2C)CC1 (centres undefined),29.9% [at 12.3 µM]
13,COc1cccc(C(=O)Nc2ccc3c(c2)C(=O)N(C)[C@@H]2CC[C@H](CC(=O)NCCCN4CCOCC4)O[C@H]2CO3)c1,-4.21%
14,C=C1c2c(Cl)ccc(O)c2C(O)=C2C(=O)[C@]3(O)C(O)=C(C(N)=O)C(=O)[C@@H](N(C)C)[C@@H]3[C@@H](O)C12 (some centres undefined),9.73% [at 12.3 µM]
15,O=C(C[C@@H]1C[C@@H]2c3cc(NS(=O)(=O)c4ccc(F)cc4)ccc3O[C@@H]2[C@H](CO)O1)NCc1ccccc1F,90.3% (active)
16,CC(C)CC#Cc1ccc2c(c1)O[C@H](CN(C)Cc1ccncc1)[C@H](C)CN([C@H](C)CO)S2(=O)=O,12.7%
17,Cc1ccc(S(=O)(=O)NCC[C@H]2CC[C@@H](NC(=O)C3CCOCC3)[C@@H](CO)O2)cc1,5.57%
18,CNc1nccc(-c2ccc(Cl)cc2)c1C#N,58.1% [at 12.3 µM] (active)
19,C[C@H](CO)N1C[C@H](C)[C@H](CN(C)C(=O)c2ccncc2)OCc2ccccc2-c2c(n(C)c3ccccc23)C1=O,59.8% (active)
20,O=C(CN(c1cc(C(F)(F)F)ccc1Cl)S(=O)(=O)c1ccccc1)NCc1cccnc1,85.1% [at 12.3 µM] (active)
21,C[C@@H]1CN([C@@H](C)CO)C(=O)Cc2cc(NS(=O)(=O)c3ccc(Cl)cc3)ccc2O[C@H]1CN(C)Cc1ccc(C(F)(F)F)cc1,77.5% (active)
22,C[C@@H]1CN([C@H](C)CO)C(=O)c2cc(C#CC3(O)CCCC3)cnc2O[C@H]1CN(C)C(=O)C1CCC1,1.03%

row,SMILES,inhibition
1,CC1CCCCN1S(=O)(=O)c1ccc(S(=O)(=O)N(CC(=O)Nc2ccccc2)Cc2cccs2)cc1 (centres undefined),20% [at 12.3 µM]
2,CCOC(=O)C1=C(c2ccccc2)NC(=O)NC1c1cc(OCC)c(O)c([N+](=O)[O-])c1 (centres undefined),-15.8% [at 12.3 µM]
3,CCCC#Cc1ccc([C@@H]2[C@@H](C#N)N(C(=O)C3CC3)[C@H]2CO)cc1,-1.11%
4,C[C@@H]1CCCCO[C@@H](CN(C)CC2CC2)[C@@H](C)CN([C@H](C)CO)C(=O)c2cc(NC(=O)C3CCCCC3)ccc2O1,19.6%
5,CC(C)NC(=O)Nc1ccc2c(c1)CC(=O)N([C@@H](C)CO)C[C@@H](C)[C@@H](CN(C)S(=O)(=O)c1ccccc1)O2,4.16%
6,C[C@@H]1CN([C@@H](C)CO)C(=O)c2cc(NC(=O)Nc3cccc4ccccc34)ccc2O[C@H]1CN(C)Cc1ccc(Cl)c(Cl)c1,2.97%
7,C[C@H]1CCCCO[C@@H](CN(C)C(=O)c2ccccc2)[C@@H](C)CN([C@@H](C)CO)C(=O)c2cc(NS(=O)(=O)c3ccccc3)ccc2O1,-27.7%
8,O=C(CC(O)(C(F)(F)F)C(F)(F)F)Nc1ccc(Cl)c(Cl)c1,109% [at 12.3 µM] (active)
9,Cc1noc(C)c1-c1ccc(C(=O)NCc2ccncc2)c2occc12,-7.55% [at 12.3 µM]
10,O=C(NCc1ccncn1)[C@@H]1[C@@H](CO)[C@@H]2Cn3c(ccc(-c4ccc(F)cc4)c3=O)[C@@H]2N1CC1CC1,-1.91%
11,Cc1ccc(S(=O)(=O)Nc2ccc3c(c2)C(=O)N([C@@H](C)CO)C[C@@H](C)[C@@H](CN(C)Cc2ccc(C(F)(F)F)cc2)OCCCC[C@@H](C)O3)cc1,79.2% (active)
12,C[C@@H]1CN([C@H](C)CO)C(=O)c2cc(NC(=O)Nc3ccccc3)ccc2O[C@H]1CN(C)S(=O)(=O)c1ccc(F)cc1,-5.96%
13,C#CC(C)(C)NC(=O)CSc1nc2c(c(=O)n(C)c(=O)n2C)n1CCCC,-13.9% [at 12.3 µM]
14,CN1C(=O)c2cc(NS(=O)(=O)CC(F)(F)F)ccc2OC[C@H]2O[C@@H](CC(=O)NCc3ccc(Cl)c(Cl)c3)CC[C@@H]21,-8.14%
15,C[C@@H]1CN([C@H](C)CO)C(=O)c2cccc(NC(=O)Nc3ccccc3)c2O[C@H]1CN(C)Cc1ccccc1,9.88%
16,CCCNC(=O)N1[C@@H](C#N)[C@H](c2ccc(-c3ccc(C(=O)N(C)C)cc3)cc2)[C@@H]1CO,26%
17,CN(C)CCN(C(=O)C1=COCCO1)c1nc2ccc(Cl)cc2s1,-71.9% [at 12.3 µM]
18,C[C@H](CO)N1C[C@H](C)[C@@H](CN(C)S(=O)(=O)c2ccccc2F)Oc2ncc(C#Cc3ccccc3F)cc2C1=O,17.5%
19,C[C@@H]1CCCCO[C@@H](CN(C)C(=O)Nc2ccc(C(F)(F)F)cc2)[C@H](C)CN([C@H](C)CO)C(=O)c2cc(NC(=O)C3CCCCC3)ccc2O1,14.1%
20,COc1ccc2cc(C3=CC(=O)C[C@H](c4ccc5c(c4)OCO5)C3)ccc2c1,-8.67% [at 12.3 µM]
21,Fc1ccc(-n2c(Cc3ccccc3)nnc2SCc2nc(-c3ccc(Cl)cc3)no2)cc1,79.7% [at 12.3 µM] (active)
22,C[C@H](O)C#Cc1cnc2c(c1)C(=O)N([C@H](C)CO)C[C@@H](C)[C@H](CN(C)CC1CCCCC1)O2,-6.75%

row,SMILES,inhibition
1,COc1cccc(-c2cnc3c(c2)C(=O)N([C@H](C)CO)C[C@@H](C)[C@H](CN(C)Cc2ccc(F)cc2)O3)c1,7.73%
2,C[C@@H]1CN([C@H](C)CO)C(=O)c2cccc(NS(C)(=O)=O)c2O[C@@H]1CN(C)C(=O)Nc1cccc2ccccc12,-1.18%
3,C[C@H]1CN([C@@H](C)CO)C(=O)c2cccc(NS(=O)(=O)c3ccc(F)cc3)c2O[C@@H]1CN(C)CC1CC1,-1.23%
4,C[C@@]12C(=O)N(c3cccc(Br)c3)C(=O)N1[C@H](c1ccc(Cl)cc1)[C@@H]1C(=O)N(C3CCCCC3)C(=O)[C@@H]12,-9.25% [at 12.3 µM]
5,N#C[C@H]1[C@H](c2ccc(C#Cc3ccc(F)cc3)cc2)[C@@H](CO)N1C(=O)C1CCCC1,10.1%
6,COc1ccccc1C(=O)NC(CCSC)C(=O)N1CCN(C/C=C/c2ccccc2)CC1 (centres undefined),75.2% [at 12.3 µM] (active)
7,COCc1cn(CC[C@@H]2CC[C@@H](NC(=O)Cc3cccnc3)[C@@H](CO)O2)nn1,7.99%
8,Cc1noc(C)c1S(=O)(=O)N(C)C[C@@H]1OCCCC[C@@H](C)Oc2ccc(NC(=O)c3ccccc3)cc2C(=O)N([C@H](C)CO)C[C@H]1C,-129%
9,C[C@@H]1CN([C@@H](C)CO)C(=O)c2cc(NS(=O)(=O)c3ccccc3)ccc2O[C@@H](C)CCCCO[C@H]1CN(C)S(=O)(=O)c1cccs1,-25.8%
10,C[C@H](CO)N1C[C@H](C)[C@H](CN(C)Cc2ccc(C(=O)O)cc2)Oc2ccc(NS(=O)(=O)c3cn(C)cn3)cc2CC1=O,-3.12%
11,Cc1cc(C)cc(NC(=S)NCCc2c[nH]c3ccccc23)c1,2.48% [at 12.3 µM]
12,C[C@H](CO)N1C[C@H](C)[C@@H](CN(C)C(=O)C2CC2)Oc2cc(-c3cccc(C#N)c3)ccc2S1(=O)=O,6.81%
13,CCn1c(=S)[nH]c2sc3c(c2c1=O)CCCCC3,-33.7% [at 12.3 µM]
14,COc1ccc(Oc2cn[nH]c2-c2ccc(OC)cc2O)cc1,4.87% [at 12.3 µM]
15,C=CCn1c(C)cc(C2=NNC(=NCC)SC2)c1C,68.8% [at 12.3 µM] (active)
16,C[C@H]1CN([C@@H](C)CO)C(=O)c2cccc(NC(=O)Nc3ccc(C(F)(F)F)cc3)c2O[C@H]1CN(C)S(=O)(=O)c1ccccc1,69.3% (active)
17,C[C@H](CO)N1C[C@H](C)[C@@H](CN(C)CC2CCOCC2)Oc2ncc(C#Cc3ccc(F)cc3)cc2C1=O,7.54%
18,C[C@@H]1CN([C@@H](C)CO)C(=O)Cc2cc(NS(=O)(=O)c3cccs3)ccc2O[C@@H]1CN(C)C(=O)Nc1ccc(C(F)(F)F)cc1,0.927%
19,CCN1C(=O)[C@H]2[C@@H](c3ccc(C(F)(F)F)cc3)N[C@]3(CCCN(Cc4ccc(Br)cc4)C3=O)[C@H]2C1=O,-31.5% [at 12.3 µM]
20,CO[C@H]1CN(C)C(=O)c2ccc(NC(C)=O)cc2OC[C@@H](C)N(C(=O)c2ccccn2)C[C@@H]1C,4.28%
